Structures are written as SMILES. Compounds without any hit were thinned out: in the full panel of roughly 83,000, 20% have a hit.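 Compound tested at a single concentration for 48 hours in 96-well plates; a percent growth value below 10 was scored as active.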 Unmarked numbers belong to inactive results. The source made the active and inactive calls.

The values that follow come from PubChem BioAssay (NCI).

What all share (assay): NCI-60 one-dose screen, 48 h (100 = growth as untreated, 0 = no growth, -100 = all killed)
What all share (conditions): 10 µM unless noted

Assay [1] has as its system SK-MEL-2 melanoma.
In assay [2] the test system is EKVX NSCLC.
The test system of assay [3] is SN12C renal.
Assay [4] relates to UO-31 renal.
Assay [5] relates to TK-10 renal.
For assay [6], the system named is ACHN renal.
For assay [7], the system named is CAKI-1 renal.
Assay [8] has as its system A498 renal.
The subject of assay [9] is CCRF-CEM leukemia.
For assay [10], the system named is MOLT-4 leukemia.
The test system of assay [11] is SR leukemia.
Assay [12] has as its system RPMI-8226 leukemia.
Assay [13] has as its system OVCAR-8 ovarian.
The test system of assay [14] is OVCAR-5 ovarian.
Assay [15] deals with OVCAR-4 ovarian.
Assay [16] deals with SK-OV-3 ovarian.
In assay [17] the test system is IGROV1 ovarian.
Assay [18] deals with OVCAR-3 ovarian.
In assay [19] the test system is HS 578T breast.
The subject of assay [20] is NCI/ADR-RES ovarian.

With `COC(=O)Nc1nc2ccc(C(=O)C3CC3)cc2[nH]1`, the growth in [1] is 27.9%; in assay [2], 32.7%; in assay [3], 19.7%; in assay [4], 6.33% (active); in assay [5], 35.5%; in assay [6] it was 37.1%. The growth in [7] is 27.1%; in assay [8], 6.47% (active); in assay [9], -22.3% (active); in [10], -16% (active); in assay [11] it was -21.7% (active); in assay [12], -19.7% (active). Besides, the growth in [13] was 8.29% (active); in assay [14] it was 48.9%; in [15], 44.7%; in [16], 22.7%; in assay [17], -59.4% (active); in assay [18], -61.7% (active). In addition, the growth in assay [19] was -17.7% (active); in assay [20], 9.11% (active).
Consider `c1ccc2[nH]c(SSc3nc4ncncc4[nH]3)nc2c1`, for which the growth in assay [1] is 57.2%; in [2], 67.5%; in [3], 42.3%; in assay [4], 31.6%; in assay [5], 30%; in assay [6], 32.2%. The growth in assay [7] is -46.4% (active); in assay [8], 61.7%; in assay [9], 24.7%; in assay [10] it was 26%; in assay [11] it was 32.8%; in assay [12] it was 14.6%. The growth was 23% in assay [13]; 44.6% in assay [14]; 33.9% in assay [15]; 24.1% in assay [16]; 43.5% in assay [17]; 22.9% in [18]. In addition, the figures for the growth in [19] and in assay [20] were 59.7% and 26.2%, respectively.
With `Cc1ccc(-n2nnc(C3=NCCc4c3[nH]c3ccc(Cl)cc43)c2C)cc1`, the growth in assay [1] was 62.6%; in assay [2] it was 70.8%; in [3], 81.6%; in [4], 57.8%; in assay [5], 78.9%; in [6] it was 57.2%. Besides, the growth in [7] is 56.1%; in [8] it was 66.5%; in assay [9], 27.8%; in assay [10], 49.6%; in assay [11] it was 52.8%; in assay [12], 58.6%. For the same compound, the growth is 66.8% in assay [13]; 80.2% in assay [14]; 76.8% in assay [15]; 87% in assay [16]; 90.5% in assay [17]; 83.5% in assay [18]. Besides, in [20], the growth is 76.3%.
Take `O=C1c2ccccc2C2(c3ccc(O)cc3)c3ccccc3Oc3cccc1c32` (centres undefined): the growth in assay [1] is 25.4%; in assay [2], 45.7%; in [3], 37.5%; in [4], 45.7%; in [5], 84.3%; in assay [6] it was 43.4%. Moreover, the growth in assay [7] was 45.9%; in [8], 47.1%; in [9], 14.8%; in [10] it was 24.8%; in assay [11], 9.2% (active); in assay [12], 17.8%. In addition, the growth in assay [13] is 66.8%; in assay [14], 30.7%; in assay [15], 86.9%; in assay [16] it was 25.7%; in [17], 59.9%; in [18] it was 11.2%. For the same compound, the growth in assay [19] is 25.8%; in [20] it was 11.1%.
`Clc1ccc(/C=N\N=c2\scc(-c3ccc(Cl)cc3)n2/N=C/c2ccc(Cl)cc2)cc1`: the growth was 91.4% in [1]; 109% in assay [2]; 102% in assay [3]; 95.7% in assay [4]; 92.5% in [5]; 106% in [6]. The growth is 107% in assay [7]; 92.1% in assay [8]; 97% in assay [9]; 91.7% in assay [10]; 93% in assay [11]; 106% in assay [12]. For the same compound, the growth in assay [13] was 99.5%; in assay [14] it was 105%; in assay [15] it was 114%; in assay [16] it was 102%; in assay [17] it was 103%; in [18], 114%. Further, the values for the growth in assay [19] and in [20] were 96.5% and 109%, respectively.
Turning to `N#Cc1c(-c2ccccc2)nc(SCC2CO2)nc1N1CCOCC1` (centres undefined), the growth in [1] is 66.9%; in [2] it was 78.4%; in [3], 69.9%; in assay [4], 29.5%; in assay [5], 68.6%; in assay [6] it was 59.2%. Moreover, the growth in [7] was 38.6%; in assay [8], -15.2% (active); in assay [9], 96.6%; in assay [10] it was 68.6%; in assay [11] it was 72.5%; in assay [12] it was 47.9%. The growth in assay [13] is 81.8%; in [14], 60.8%; in [15], 71.1%; in assay [16], 28.1%; in assay [17], 38.1%; in assay [18], 61.7%. The growth in [19] is 50%; in assay [20], 76.2%.
`CC(C)(O)c1cccc(F)c1`: the growth in [1] was 124%; in [2] it was 92%; in assay [3], 94.7%; in assay [4], 88.7%; in [5], 109%; in assay [6], 99.1%. The growth in assay [7] is 101%; in assay [8] it was 97%; in assay [9] it was -41.6% (active); in assay [10] it was 107%; in [11] it was 96.9%; in [12], 103%. In addition, the growth was 107% in assay [13]; 99.3% in assay [14]; 112% in assay [15]; 135% in assay [16]; 104% in [17]; 127% in [18]. For the same compound, the growth in [19] is 103%; in assay [20], 102%.
As to `C=CCO[C@H]1CO[C@H]2[C@@H]1OC[C@@H]2Oc1ccc(Nc2ccnc(Nc3ccc(O[C@H]4CO[C@H]5[C@@H]4OC[C@@H]5OCC=C)c(Cl)c3)n2)cc1Cl`, the growth in [1] is 104%; in assay [2], -71% (active); in [3], -95.5% (active); in assay [4] it was -91.3% (active); in assay [5], -54.4% (active); in assay [6], 14.5%. Moreover, the growth was -7.16% (active) in assay [7]; 95.6% in assay [8]; -9.75% (active) in assay [9]; -39.3% (active) in [10]; -1.74% (active) in assay [11]; -32.7% (active) in [12]. Further, the growth in assay [13] is -4.18% (active); in [14], -55.7% (active); in assay [15], -86.7% (active); in assay [16], 115%; in [17], -94.1% (active); in assay [18], -85.5% (active). Moreover, the growth was -38.6% (active) in [19] and -63.6% (active) in assay [20].
